Pf growth 96h: inhibits malaria parasite growth, 96 h; P. falciparum luciferase reporter growth, 96 h; Potency, µM (highest dose often 28.7 µM), most hits filed as inhibitors; actives 6.9% (n = 320,000)
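Cell-based qHTS: luciferase-tagged P. falciparum in erythrocytes (2% hematocrit, 0.05% parasitemia final) incubated with compounds for 96 hours, 37 C, 5% CO2; luciferase detection reagent then added and luminescence measured.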
HCMV inh: blocks human cytomegalovirus replication; HFF cells, HCMV-luciferase reporter, 72 h; hits give low values; activity change, negative = inhibition, % at 57.5 µM; actives 4.5% (n = 410,000); AID 1259415; in the data active means activity change below about -60%; inconclusive means no clear call, values can overlap the other calls; inactive means above about -39%
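Two-dose cell screen: HFF monolayers treated with compounds and infected with luciferase-expressing HCMV at 1 PFU/cell, 72 h at 37C, then lysed for luciferase measurement.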
Cycloheximide cs: affects cycloheximide protein synthesis inhibition readout, counter-screen; cell reporter, cycloheximide protein synthesis inhibition counterscreen; actives 12% (n = 300,000); max response, %; in the data active means max response mostly above about 13%, no sharp cut-off; inactive means mostly below about 14%; further: read at 38.3 µM for the half of the compounds with a filed dose
HCV inhibitor: HCV inhibition; Huh7.5.1 HCVcc-Cre infection, luciferase reporter, 44 h; Potency, µM (top dose mostly 41.8 µM), actives largely listed as inhibitors; AID 651820; actives 3.4% (n = 340,000)
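Infectious HCV cell culture screen: compound-treated cells (1,000/well, pre-plated 4 h) are infected with HCVcc-Cre at roughly 0.5 moi and grown 44 h. Infection is quantified by luciferase signal after 15 min substrate incubation at room temperature.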
Shiga toxin inh: inhibitors of Shiga toxin in Vero cells; inhibition, % at 38.7 µM; Vero cells, Shiga toxin protein synthesis inhibition reporter; actives 9.2% (n = 290,000); in the data active means inhibition mostly above about 28%, no sharp cut-off; inactive means mostly below about 43%
Pf growth 48h: P. falciparum growth inhibition at 48 hours (one generation). actives 5.9% (n = 310,000). Potency, µM (series often up to 28.7 µM), hits mostly inhibitors. AID 504832. P. falciparum luciferase growth in erythrocytes, 48 h
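Luciferase-expressing parasites in RBCs, 2% Hct / 0.1% parasitemia final; RPMI 1640 + 0.5% Albumax; 37 C, 5% CO2, one generation; luminescence read-out, lower signal = inhibition.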
Large screens that a line does not name were inactive. Most compounds without a hit are left out; they make up all but 21% or so of the library. Unless noted, the call rests on the fitted dose curve; in most records, active means well fitted inhibition curve with a large enough effect; inconclusive means small, poorly fitted or top-dose-only effect, or another doubt; inactive means no such curve, though single readings can be large or run the other way.

Cc1cc(C)c(C)c(S(=O)(=O)N2CCC(C(=O)Nc3ccncc3)CC2)c1C	Pf growth 96h 13µM, Pf growth 48h inconclusive
CC1=NNC(=O)/C1=C\c1cn(-c2ccccc2)nc1-c1ccc(Cl)cc1	Pf growth 96h inconclusive, HCMV inh -102, HCV inhibitor inconclusive, Pf growth 48h inconclusive
CN(CC(=O)Nc1ccc(OC(F)(F)F)cc1)C(=O)Cn1c(=O)cnc2ccccc21	Pf growth 96h inconclusive, Pf growth 48h inconclusive (no result: Cycloheximide cs, Shiga toxin inh)
C=CCNc1nc(-c2ccccn2)nnc1-c1ccccc1	Pf growth 96h 1.7µM, HCMV inh -103, HCV inhibitor inconclusive (no result: Pf growth 48h)
O=C(NCCc1ccc(OC(F)F)cc1)C1CC(=O)N(c2ccc3c(c2)OCCO3)C1 (centres undefined)	none (no result: Cycloheximide cs, Shiga toxin inh)
CCc1ccc(C(=O)NC(=S)NCc2cccnc2)cc1	HCMV inh inconclusive
Cc1csc(NC(=O)c2ccncc2)n1	Pf growth 48h inconclusive
Cc1ccc(N=Nc2c(O)ccc3n[nH]nc23)cc1	Cycloheximide cs 41.6, HCV inhibitor inconclusive, Shiga toxin inh 103.4
CC(=O)c1ccc(NC(=O)CSC2=Nc3ccccc3N=C(c3ccc(F)cc3)C2)cc1	none (no result: Pf growth 96h, Cycloheximide cs, HCV inhibitor, Shiga toxin inh, Pf growth 48h)
CC(C)C(c1nnnn1C1CCCCC1)N1CCc2ccccc21 (centres undefined)	HCV inhibitor inconclusive, Pf growth 48h 11.7µM (no result: Pf growth 96h)
CCC(CO)Oc1cc(NCc2ccc(C)c(C)c2)c2ncn(C(C)C)c2c1 (centres undefined)	HCV inhibitor inconclusive (no result: Pf growth 96h, Cycloheximide cs, Shiga toxin inh, Pf growth 48h)
Cc1ccc2nc(NC(=O)C3CCCN(S(=O)(=O)c4cccc5nonc45)C3)sc2c1 (centres undefined)	Pf growth 96h inconclusive (no result: HCMV inh, HCV inhibitor)
O=C(Nc1ccccc1)OCCOc1ccccc1	Cycloheximide cs 32, HCV inhibitor 13µM, Shiga toxin inh 61 (no result: Pf growth 96h, Pf growth 48h)
CCN(CC)c1ccc(CNc2ccc3c(c2)ncn3C(C)(C)C)cc1	HCMV inh -67.7
COc1ccc2oc(-c3ccccc3[N+](=O)[O-])cc(=O)c2c1	Cycloheximide cs 41, HCV inhibitor inconclusive, Shiga toxin inh 81, Pf growth 48h inconclusive
O=C(CSc1nnc(-c2ccccc2)o1)c1nnc(-c2ccccc2)o1	Pf growth 96h inconclusive (no result: Pf growth 48h)
CCOC(=O)c1ccc2c(c1)nc(SCC(=O)N1CCOCC1)n2CC	none
CCc1ccc(N=Nc2ccc(O)c3[nH]cnc23)cc1	none (no result: Cycloheximide cs, Shiga toxin inh)
Cc1ccc2c(CN(C)Cc3cccc(Cl)c3)cc(=O)oc2c1C	Cycloheximide cs 6.4, HCV inhibitor inconclusive
CCc1ccc(NC(=O)Cn2c(=O)n(CC3CCCO3)c(=O)c3cc(OC)c(OC)cc32)cc1 (centres undefined)	none (no result: Pf growth 96h, Cycloheximide cs, HCV inhibitor, Shiga toxin inh, Pf growth 48h)
Fc1ccc(CSc2ccc(-c3ccc4c(c3)OCO4)nn2)cc1	Cycloheximide cs 10.9
CCOC(=O)c1oc2cc(O)c(CC)cc2c(=O)c1-c1cscn1	none
Cc1ccc2nc(NC(=O)c3ccc(Br)o3)sc2c1	Pf growth 96h inconclusive, Cycloheximide cs 45, Shiga toxin inh 95
COc1ccccc1NC(=O)N[C@H]1CC[C@@]23CCCN2C(=O)CCC[C@H]3[C@H]1C	none (no result: Pf growth 96h, Cycloheximide cs, HCV inhibitor, Shiga toxin inh, Pf growth 48h)
COC1=C/C(=C/c2c(N)n3c(nc2=O)sc2cc(S(C)(=O)=O)ccc23)C=CC1=O	Pf growth 96h inconclusive, Pf growth 48h inconclusive
N#Cc1ccc(C(=O)Nc2cc(-c3ccccc3)nn2-c2ccccc2)cc1	Pf growth 96h inconclusive, HCV inhibitor 10µM (no result: Cycloheximide cs, Shiga toxin inh)
CCOC(=O)c1ccc(NC(=O)N2CCOCC2)cc1	Shiga toxin inh 98
COc1ccccc1-c1n[nH]nc1C1=CC(=O)C[C@H](c2ccc(F)cc2)C1	none (no result: Pf growth 96h, Cycloheximide cs, HCV inhibitor, Shiga toxin inh, Pf growth 48h)
Cc1ccc(CNC(=O)Cn2c(=O)n(Cc3ccc(F)cc3)c(=O)c3sc4ccccc4c32)cc1	HCMV inh -65 (no result: Pf growth 96h, Cycloheximide cs, HCV inhibitor, Shiga toxin inh, Pf growth 48h)
CC(CC(=O)O)CC(=O)Nc1cc([N+](=O)[O-])ccc1O (centres undefined)	Pf growth 48h inconclusive
CN1C(=O)C(O)(CC(=O)c2cccc(-n3cccc3)c2)c2ccccc21 (centres undefined)	Pf growth 48h 9.3µM
CCOc1ccc(N2CC(C(=O)Nc3ccc4c(c3)OCCO4)CC2=O)cc1 (centres undefined)	Cycloheximide cs 49.8, Shiga toxin inh 62.2
CCCNC(=O)CCCCn1c(=S)[nH]c2c([nH]c3ccc(OC)cc32)c1=O	none
Cc1nn(C)cc1/C=C/C(=O)c1cccs1	Cycloheximide cs 48.2, HCV inhibitor inconclusive, Shiga toxin inh 58.3
O=C(Cn1c(C(F)(F)F)nc2ccccc21)c1ccc(F)cc1	HCV inhibitor inconclusive
CCc1nc(SCc2ccccc2)n[nH]1	Cycloheximide cs 25, Shiga toxin inh 58
Cc1ccc2[nH]c3c(c2c1)CNCC3	HCMV inh inconclusive, HCV inhibitor inconclusive
O=C(c1ccco1)N(Cc1ccccc1)Cc1ccccn1	none
O=C(c1cc(Cl)ccc1F)N1CCCC(Nc2ccc3c(c2)OCCO3)C1 (centres undefined)	Pf growth 96h inconclusive, HCV inhibitor inconclusive
O=C(Nc1cccc2ccccc12)c1cnccn1	Cycloheximide cs 31.0, Shiga toxin inh 62.0 (no result: Pf growth 96h)
O=C(CSCc1ccccc1)Nc1ccccc1C(=O)Nc1ccc(C(=O)O)cc1	Cycloheximide cs 13.1, HCV inhibitor inconclusive
Cc1cc(C)cc(NC(=O)N2CCN(S(C)(=O)=O)CC2)c1	none
Cn1c(-c2ccc(F)cc2)cnc1NCc1ccc(F)cc1F	Shiga toxin inh 23
COc1ccc(/C=C/c2c(-c3ccc(OC)cc3)sc3cc(OC)c(OC)cc23)cc1	HCV inhibitor 2.51µM (no result: Pf growth 96h, Cycloheximide cs, Shiga toxin inh, Pf growth 48h)
Cc1ccc(/C=N\NC(=O)C2CC(=O)N(c3ccccc3)C2)o1 (centres undefined)	Cycloheximide cs 24.4
Cc1oc2c(c1C(=O)NCc1ccccc1F)C1=NCCN1C=N2	none (no result: Pf growth 96h, Cycloheximide cs, HCV inhibitor, Shiga toxin inh, Pf growth 48h)
Cc1oc(C(C)(C)C)cc1C(=O)Nc1ccc2c(c1)OCCO2	Cycloheximide cs 53, HCV inhibitor inconclusive, Shiga toxin inh 102 (no result: Pf growth 96h)
O=C(C1CCC1)N1CCN(c2ccnc3cc(Cl)ccc23)CC1	Pf growth 96h 10µM, HCMV inh -87, HCV inhibitor inconclusive, Pf growth 48h 13µM

From PubChem
